Screening data deposited in PubChem by National Center for Advancing Translational Sciences (NCATS).
NS1 function inh: inhibitors of influenza NS1 protein function. Potency, µM (titrated, usually from 46.1 µM). 270,000 tested, 0.4% active; calls by dose curve; further: actives are rising curves; nearly all actives have a fitted effect of over 50% in size
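Growth recovery, yeast-based: influenza A NS1 expressed in S. cerevisiae causes slow growth, and suppressors are detected by OD600. The parent strain without NS1 is used as positive control.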
LmPK inhibitor: inhibitors of Leishmania mexicana pyruvate kinase; Q27686; purified LmPK, Kinase-Glo ATP luminescence, 1 h; Potency, µM (doses to about 57.5 µM), most hits filed as inhibitors; 290,000 tested, 0.37% active
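Kinase-Glo luminescence read after 1 h RT reaction of 0.1 nM LmPK with 0.5 mM PEP and 0.1 mM ADP. Activity scaled between uninhibited and enzyme-free controls.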
CHX counter: affects cycloheximide protein synthesis inhibition readout, counter-screen; cell reporter, cycloheximide protein synthesis inhibition counterscreen; max response, %; 300,000 tested, 12% active; in the data active means max response mostly above about 13%, no sharp cut-off; inactive means mostly below about 14%; further: read at 38.3 µM for the half of the compounds with a filed dose
Shiga inhibitor: blocks Shiga toxin action in Vero cells | Vero cells, Shiga toxin protein synthesis inhibition reporter | 290,000 tested, 9.2% active | inhibition, % at 38.7 µM; in the data active means inhibition mostly above about 28%, no sharp cut-off; inactive means mostly below about 43%
FBPA Giardia inh: Giardia lamblia aldolase inhibition; purified Giardia FBPA; Potency, µM (series often up to 59.6 µM), usual class: inhibitors; 290,000 tested, 0.71% active; AID 2451; further: nearly all actives have a fitted effect of over 55% in size
Target sequence (A8B2U2 whole entry, looked up): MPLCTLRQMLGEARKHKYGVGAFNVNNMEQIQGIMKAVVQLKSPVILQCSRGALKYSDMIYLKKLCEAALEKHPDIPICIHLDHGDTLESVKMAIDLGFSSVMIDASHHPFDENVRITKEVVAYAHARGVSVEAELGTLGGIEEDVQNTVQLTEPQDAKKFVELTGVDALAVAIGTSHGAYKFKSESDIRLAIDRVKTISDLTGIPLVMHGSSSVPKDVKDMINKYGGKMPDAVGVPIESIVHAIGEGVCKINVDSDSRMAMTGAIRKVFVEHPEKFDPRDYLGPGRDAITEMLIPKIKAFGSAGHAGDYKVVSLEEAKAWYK
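Giardia FBPA (40 nM reagent) was preincubated 10 min at RT with compound (up to 57.5 uM final), then substrate plus GAPDH/TPI/NAD/arsenate coupling system with diaphorase/resazurin was added; resorufin fluorescence (525/598 nm) was read after 20 min.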
Numbers stand for hits. Shown are actives, neighbours in structure and some others; about 14% of the full set was active somewhere. Unless noted, the call rests on the fitted dose curve; in most records, active means well fitted curve in the direction sought with a large enough effect; inconclusive means small, poorly fitted or top-dose-only effect, or another doubt; inactive means no such curve, though single readings can be large; an effect the other way counts as inactive or inconclusive.

`CC(C)c1ccc(/C=C2\CC/C(=C\C=N\N(C)C)C2=O)cc1` gave NS1 function inh inactive, LmPK inhibitor inactive, CHX counter 55.3, Shiga inhibitor 124.6 and FBPA Giardia inh inactive.
For COc1ccc(-c2cn3c(C)c(C(=O)NC(C)(C)C)sc3n2)cc1 the results were NS1 function inh inactive, LmPK inhibitor inactive, CHX counter 30.2, Shiga inhibitor 40.5 and FBPA Giardia inh inactive.
`COc1cc(NC(=S)NCCCO)c(OC)cc1Cl` gave NS1 function inh inactive, LmPK inhibitor inactive, CHX counter inactive, Shiga inhibitor inactive and FBPA Giardia inh inactive.
Screening O=C(CCNc1ccc(F)cc1)c1ccco1 returned NS1 function inh inactive, LmPK inhibitor inactive, CHX counter 52, Shiga inhibitor 90 and FBPA Giardia inh inactive.
For COc1ccc(NC(=O)C2CCN(S(=O)(=O)c3cccc4nonc34)CC2)c(OC)c1 the results were NS1 function inh inactive, LmPK inhibitor inactive, CHX counter inactive, Shiga inhibitor inactive and FBPA Giardia inh inactive.
COc1ccc(NC(=O)c2ccc(COCC(F)(F)F)cc2)cc1OC was read as NS1 function inh inactive, LmPK inhibitor inactive, CHX counter inactive, Shiga inhibitor inactive and FBPA Giardia inh inactive.
Screening COCCn1c(N)c(N(Cc2ccccc2)C(=O)C2=COCCO2)c(=O)[nH]c1=O returned NS1 function inh inactive, LmPK inhibitor inactive, CHX counter inactive and Shiga inhibitor inactive.
For COC(=O)N/N=C/c1ccc(OC(=O)/C=C/c2ccco2)cc1 the results were NS1 function inh inactive, LmPK inhibitor inactive, CHX counter inactive, Shiga inhibitor inactive and FBPA Giardia inh inactive.
C/C(=N\Nc1ccc(Cl)c(C(=O)O)c1)c1ccc[nH]1 was read as NS1 function inh inactive, LmPK inhibitor inactive, CHX counter 51, Shiga inhibitor 157 and FBPA Giardia inh inactive.
Screening COc1ccc(-c2nc3cnc(N4CCOCC4)nc3n(C[C@H]3CCCO3)c2=O)cc1 returned FBPA Giardia inh inactive.
For Cc1csc(NC(=O)CSc2ccc(-c3ccccn3)nn2)n1 the results were LmPK inhibitor inactive, CHX counter inactive, Shiga inhibitor inactive and FBPA Giardia inh inconclusive.
`O=C(Nc1ccc(Cl)cc1)ON=C1CCCC1` gave NS1 function inh inactive, LmPK inhibitor inactive, CHX counter 40, Shiga inhibitor 56 and FBPA Giardia inh inactive.
`c1ccc(OCCSc2nc3ccccc3[nH]2)cc1` gave NS1 function inh inactive, LmPK inhibitor inactive, CHX counter 26, Shiga inhibitor 21 and FBPA Giardia inh inactive.
CC(C)OC(=O)NCCOC(=O)Nc1cccc(Cl)c1 was read as NS1 function inh inactive, LmPK inhibitor inactive, CHX counter inactive, Shiga inhibitor inactive and FBPA Giardia inh inactive.
For Cc1occc1C(=O)N/N=C/C=C/c1ccc(N(C)C)cc1 the results were NS1 function inh inactive, LmPK inhibitor inactive, CHX counter 53, Shiga inhibitor 79 and FBPA Giardia inh inactive.
For Cc1ccc(-c2nc3cnccn3c2Nc2ccc3c(c2)OCCO3)o1 the results were NS1 function inh inactive, LmPK inhibitor inactive, CHX counter 34, Shiga inhibitor 22 and FBPA Giardia inh inactive.
Screening CC(=O)c1cccc(NC(=S)NC(=O)c2ccccc2Cl)c1 returned NS1 function inh inactive, LmPK inhibitor inactive, CHX counter 21, Shiga inhibitor 83 and FBPA Giardia inh inactive.
For COc1cccc(NC(=O)c2ccnc(N3CCC(C(=O)NCc4cc(OC)ccc4OC)CC3)c2)c1 the results were NS1 function inh inactive, LmPK inhibitor inactive, CHX counter inactive and Shiga inhibitor inactive.
For Cc1cc(C)cc(C(=O)O/N=C(\N)c2ccc(Br)cc2)c1 the results were NS1 function inh inactive, LmPK inhibitor inactive, CHX counter inactive, Shiga inhibitor inactive and FBPA Giardia inh inactive.
`CSc1ccccc1C(=O)N1CCOCC1` gave NS1 function inh inactive, LmPK inhibitor inactive, CHX counter inactive, Shiga inhibitor inactive and FBPA Giardia inh inactive.
COc1cccc(CN2CC34CCC(CC3S2(=O)=O)O4)c1 (stereo unspecified) was read as CHX counter inactive, Shiga inhibitor inactive and FBPA Giardia inh inactive.
For C=CCNc1nc(Cl)nc(Nc2ccc(OC)cc2)n1 the results were NS1 function inh inactive, LmPK inhibitor inactive, CHX counter 22, Shiga inhibitor 64 and FBPA Giardia inh inactive.
NC(=O)N/N=C1\CC[C@H](O)C[C@@H]1CC(=O)O was read as NS1 function inh inactive.
